# Measured values: paper PMC10812921, “Transcriptional Coactivator BOB1 (OBF1, OCA-B) Modulates the Specificity of DNA Recognition by the POU-Domain Factors OCT1 and OCT2 in a Monomeric Configuration”
# How the values were obtained:
# POU1 (OCT1 POU domain) = POU1 (OCT1 POU domain) (human, UniProt P14859 260-458); experiment: EMSA-SELEX-seq; no BOB1; 20 mM Tris-HCl pH 7.6, 140 mM NaCl, 10% glycerol, 0.5 mM EDTA, 0.05% Triton X-100, 0.1 mg/mL BSA, 0.1 mg/mL poly(dI-dC), 5 mM DTT, room temperature, 20 min; high values mean tight binding; details: protein: recombinant; dsDNA, one strand shown
# Outline: (§1)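 With or without 28 ng coactivator protein, 30 ng of tagged POU-domain protein was combined with 300 ng of a PCR-amplified double-stranded random 35-nt library in 20 μL Tris–HCl pH 7.6 binding buffer for 20 min at RT. The protein came from E. coli BL21 and had been purified under denaturing conditions and renatured. Four rounds of cutting complex bands from native 6% PAGE, elution and PCR amplification preceded Illumina sequencing. The binding preference figure is the percentage of sequenced 8-mers matching a motif pattern.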
# POU2 (OCT2 POU domain) = biological target: T1, POU2 (OCT2 POU domain) (human, UniProt P09086 175-386); experiment: as above; details: protein: recombinant; dsDNA, one strand shown
# T1 sequence: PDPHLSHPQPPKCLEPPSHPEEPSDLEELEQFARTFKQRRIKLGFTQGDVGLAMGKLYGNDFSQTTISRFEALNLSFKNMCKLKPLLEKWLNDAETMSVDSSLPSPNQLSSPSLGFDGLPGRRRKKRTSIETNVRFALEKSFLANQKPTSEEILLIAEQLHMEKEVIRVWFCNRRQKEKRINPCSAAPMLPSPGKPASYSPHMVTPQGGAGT
# Outline: as §1
# [1] = biological target: POU1 (OCT1 POU domain);BOB1 (OBF1, OCA-B) (human;human, UniProt P14859;Q16633 260-458;1-256, |); experiment: EMSA-SELEX-seq; with BOB1 (ternary complex band); 20 mM Tris-HCl pH 7.6, 140 mM NaCl, 10% glycerol, 0.5 mM EDTA, 0.05% Triton X-100, 0.1 mg/mL BSA, 0.1 mg/mL poly(dI-dC), 5 mM DTT, room temperature, 20 min; high values mean tight binding; details: protein: recombinant;recombinant; copies: 1;1; dsDNA, one strand shown
# Outline: as §1
# [2] = biological target: T2, POU2 (OCT2 POU domain);BOB1 (OBF1, OCA-B) (human;human, UniProt P09086;Q16633 175-386;1-256, |); experiment: as above; details: protein: recombinant;recombinant; copies: 1;1; dsDNA, one strand shown
# T2 sequence 1: T1 sequence
# T2 sequence 2: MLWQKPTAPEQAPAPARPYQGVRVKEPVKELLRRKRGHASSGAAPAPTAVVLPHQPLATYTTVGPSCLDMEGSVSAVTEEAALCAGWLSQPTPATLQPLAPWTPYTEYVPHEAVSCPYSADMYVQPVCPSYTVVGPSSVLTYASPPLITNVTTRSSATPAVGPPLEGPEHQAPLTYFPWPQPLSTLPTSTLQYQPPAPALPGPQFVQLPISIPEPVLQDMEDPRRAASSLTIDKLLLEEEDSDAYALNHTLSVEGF
# Outline: as §1
# POU1 (OCT1 POU domain), sequence (P14859 260-458): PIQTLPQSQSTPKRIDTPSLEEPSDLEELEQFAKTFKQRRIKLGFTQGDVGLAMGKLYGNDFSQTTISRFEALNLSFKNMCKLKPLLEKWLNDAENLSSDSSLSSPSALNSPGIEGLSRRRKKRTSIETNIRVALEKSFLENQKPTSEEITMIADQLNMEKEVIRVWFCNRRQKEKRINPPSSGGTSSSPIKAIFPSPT
Sequence,binding signal (POU1 (OCT1 POU domain)),binding signal (POU2 (OCT2 POU domain)),binding signal [1],binding signal [2]
ATTTCAAT,0.238 % of ANNNNAAN 8-mers,0.268 % of ANNNNAAN 8-mers,0.174 % of ANNNNAAN 8-mers,0.142 % of ANNNNAAN 8-mers
ATGCTAAT,1.85 % of ANNNNAAN 8-mers,1.82 % of ANNNNAAN 8-mers,0.249 % of ANNNNAAN 8-mers,0.283 % of ANNNNAAN 8-mers
ATACAAAC,0.0648 % of ANNNNAAN 8-mers,0.0512 % of ANNNNAAN 8-mers,0.0819 % of ANNNNAAN 8-mers,0.0528 % of ANNNNAAN 8-mers
AGATTAAA,0.105 % of ANNNNAAN 8-mers,0.11 % of ANNNNAAN 8-mers,0.0648 % of ANNNNAAN 8-mers,0.071 % of ANNNNAAN 8-mers
ACGCTAAG,0.0202 % of ANNNNAAN 8-mers,0.0167 % of ANNNNAAN 8-mers,0.0242 % of ANNNNAAN 8-mers,0.0231 % of ANNNNAAN 8-mers
AGGTCAAC,0.0198 % of ANNNNAAN 8-mers,0.0288 % of ANNNNAAN 8-mers,0.0269 % of ANNNNAAN 8-mers,0.0289 % of ANNNNAAN 8-mers
ATCGCAAA,0.0515 % of ANNNNAAN 8-mers,0.0478 % of ANNNNAAN 8-mers,0.0816 % of ANNNNAAN 8-mers,0.0413 % of ANNNNAAN 8-mers
ATTCGAAT,0.117 % of ANNNNAAN 8-mers,0.137 % of ANNNNAAN 8-mers,0.08 % of ANNNNAAN 8-mers,0.102 % of ANNNNAAN 8-mers
ACGGAAAG,0.0397 % of ANNNNAAN 8-mers,0.0443 % of ANNNNAAN 8-mers,0.0406 % of ANNNNAAN 8-mers,0.0371 % of ANNNNAAN 8-mers
ATTAAAAC,0.108 % of ANNNNAAN 8-mers,0.122 % of ANNNNAAN 8-mers,0.0757 % of ANNNNAAN 8-mers,0.0718 % of ANNNNAAN 8-mers
ATTTGAAA,0.142 % of ANNNNAAN 8-mers,0.0995 % of ANNNNAAN 8-mers,0.178 % of ANNNNAAN 8-mers,0.0933 % of ANNNNAAN 8-mers
AATCTAAA,0.107 % of ANNNNAAN 8-mers,0.129 % of ANNNNAAN 8-mers,0.0726 % of ANNNNAAN 8-mers,0.0669 % of ANNNNAAN 8-mers
AACAAAAA,0.0831 % of ANNNNAAN 8-mers,0.0662 % of ANNNNAAN 8-mers,0.121 % of ANNNNAAN 8-mers,0.0726 % of ANNNNAAN 8-mers
AGACCAAA,0.0179 % of ANNNNAAN 8-mers,0.0213 % of ANNNNAAN 8-mers,0.0246 % of ANNNNAAN 8-mers,0.0239 % of ANNNNAAN 8-mers
AAAGTAAT,0.103 % of ANNNNAAN 8-mers,0.14 % of ANNNNAAN 8-mers,0.11 % of ANNNNAAN 8-mers,0.0941 % of ANNNNAAN 8-mers
ATGGAAAT,0.943 % of ANNNNAAN 8-mers,0.723 % of ANNNNAAN 8-mers,0.958 % of ANNNNAAN 8-mers,0.982 % of ANNNNAAN 8-mers
ATTTAAAC,0.137 % of ANNNNAAN 8-mers,0.161 % of ANNNNAAN 8-mers,0.117 % of ANNNNAAN 8-mers,0.109 % of ANNNNAAN 8-mers
ATCTAAAG,0.0412 % of ANNNNAAN 8-mers,0.0397 % of ANNNNAAN 8-mers,0.0503 % of ANNNNAAN 8-mers,0.0479 % of ANNNNAAN 8-mers
ACCGCAAA,0.0179 % of ANNNNAAN 8-mers,0.0167 % of ANNNNAAN 8-mers,0.018 % of ANNNNAAN 8-mers,0.0124 % of ANNNNAAN 8-mers
AGAACAAC,0.0153 % of ANNNNAAN 8-mers,0.0132 % of ANNNNAAN 8-mers,0.0125 % of ANNNNAAN 8-mers,0.0239 % of ANNNNAAN 8-mers
AGCGGAAA,0.0378 % of ANNNNAAN 8-mers,0.0472 % of ANNNNAAN 8-mers,0.0324 % of ANNNNAAN 8-mers,0.033 % of ANNNNAAN 8-mers
ATAGGAAT,0.098 % of ANNNNAAN 8-mers,0.132 % of ANNNNAAN 8-mers,0.0898 % of ANNNNAAN 8-mers,0.106 % of ANNNNAAN 8-mers
AGACTAAA,0.0374 % of ANNNNAAN 8-mers,0.0443 % of ANNNNAAN 8-mers,0.0297 % of ANNNNAAN 8-mers,0.0289 % of ANNNNAAN 8-mers
ATGATAAT,0.513 % of ANNNNAAN 8-mers,0.582 % of ANNNNAAN 8-mers,0.138 % of ANNNNAAN 8-mers,0.135 % of ANNNNAAN 8-mers
AGGCAAAT,0.77 % of ANNNNAAN 8-mers,0.546 % of ANNNNAAN 8-mers,2.22 % of ANNNNAAN 8-mers,2.15 % of ANNNNAAN 8-mers
AGGCCAAT,0.0339 % of ANNNNAAN 8-mers,0.0443 % of ANNNNAAN 8-mers,0.0316 % of ANNNNAAN 8-mers,0.0413 % of ANNNNAAN 8-mers
ATGTTAAT,1.39 % of ANNNNAAN 8-mers,1.31 % of ANNNNAAN 8-mers,0.208 % of ANNNNAAN 8-mers,0.24 % of ANNNNAAN 8-mers
ACAGCAAA,0.0248 % of ANNNNAAN 8-mers,0.0213 % of ANNNNAAN 8-mers,0.0359 % of ANNNNAAN 8-mers,0.0347 % of ANNNNAAN 8-mers
AAATTAAG,0.303 % of ANNNNAAN 8-mers,0.342 % of ANNNNAAN 8-mers,0.238 % of ANNNNAAN 8-mers,0.319 % of ANNNNAAN 8-mers
